Assay results published in PubChem BioAssay (Tox21).
Activity calls are given as the source filed them. Unless noted, calls follow the shape of the dose curve; as a rule, active = well fitted curve in the direction sought with a large enough effect in the repeat runs; inconclusive = weak or mixed curves; inactive = no such curve, though single readings can be large; an effect the other way counts as inactive or inconclusive.

Assays:
[1] = qHTS assay to identify small molecule antagonists of the thyroid receptor (TR) signaling pathway (AID 743065); also: nearly all actives have a fitted effect of over 55% in size
In short: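 GH3.TRE-Luc rat pituitary cells (two TREs driving luciferase) were dosed with compound, then stimulated with 1 nM T3 (final) for 23.5 h at 37 C. ONE-Glo luminescence was the read-out, with CellTiter-Fluor fluorescence as the cytotoxicity counter-screen.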

[2] = tested on: thyroid hormone receptor (rat, GH3 cells); assay: qHTS assay to identify small molecule agonists of the thyroid receptor (TR) signaling pathway (AID 743066; calls by dose curve)
[3] = biological target: Estrogen receptor (Homo sapiens) (UniProt P03372); assay: qHTS assay to identify small molecule antagonists of the estrogen receptor alpha (ER-alpha) signaling pathway (AID 743069; active = well fitted curve in the direction sought with a large enough effect in the signal ratio in the repeat runs, not every such curve was filed as active; inconclusive = weak or mixed curves, or effect the other way; inactive = no such curve, though single readings can be large or run the other way; the % refers to the signal ratio)
Chain of Estrogen receptor (Homo sapiens) (P03372 whole entry, looked up): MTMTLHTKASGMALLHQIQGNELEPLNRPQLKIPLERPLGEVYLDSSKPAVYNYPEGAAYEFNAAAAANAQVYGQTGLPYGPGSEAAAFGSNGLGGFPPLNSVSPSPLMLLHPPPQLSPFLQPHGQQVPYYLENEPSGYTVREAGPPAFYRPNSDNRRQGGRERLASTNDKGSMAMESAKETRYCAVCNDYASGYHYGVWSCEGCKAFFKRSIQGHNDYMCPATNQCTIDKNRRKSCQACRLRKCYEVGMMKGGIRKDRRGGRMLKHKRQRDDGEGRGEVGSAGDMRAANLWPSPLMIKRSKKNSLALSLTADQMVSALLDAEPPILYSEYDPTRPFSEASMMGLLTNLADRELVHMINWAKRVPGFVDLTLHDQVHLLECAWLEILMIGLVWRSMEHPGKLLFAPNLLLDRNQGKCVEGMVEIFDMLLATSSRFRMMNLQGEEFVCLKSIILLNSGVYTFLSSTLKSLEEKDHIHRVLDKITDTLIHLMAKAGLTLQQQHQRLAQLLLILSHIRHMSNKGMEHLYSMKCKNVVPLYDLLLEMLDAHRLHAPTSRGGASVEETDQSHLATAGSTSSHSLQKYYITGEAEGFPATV
In short: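 Reporter cells (ER-alpha-bla, HEK293 background) are conditioned overnight in stripped-serum medium (2% charcoal-stripped FBS). Compound and 17beta-estradiol exposure runs 18 hr at 37C, 5% CO2.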

[4] = qHTS assay to identify small molecule antagonists of the estrogen receptor alpha (ER-alpha) signaling pathway - cell viability counter screen (AID 743074; calls by dose curve;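 also: HEK293 cells carrying ER-alpha-UAS-bla reporter stimulated with 17beta-estradiol; nearly all actives have a fitted effect of over 45% in size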)
[5] = biological target: Estrogen receptor (Homo sapiens) (UniProt P03372); assay: qHTS assay to identify small molecule agonists of the estrogen receptor alpha (ER-alpha) signaling pathway using the BG1 cell line (AID 743079); settings: BG1Luc4E2 cells, ERE-luciferase agonist, 22 h; activation: at 70.3 µM (top of the series); also: nearly all actives have a fitted effect of over 20% in size
[6] = qHTS assay to identify small molecule antagonists of the estrogen receptor alpha (ER-alpha) signaling pathway using the BG1 cell line - cell viability counter screen (AID 743081);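 also: compound given together with 17beta-estradiol as the ER stimulus; nearly all actives have a fitted effect of over 45% in size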
Aromatase (Homo sapiens) = Aromatase (Homo sapiens) (UniProt P11511); assay: qHTS assay to identify aromatase inhibitors (AID 743083); also: nearly all actives have a fitted effect of over 55% in size
Chain of Aromatase (Homo sapiens) (P11511 whole entry, looked up): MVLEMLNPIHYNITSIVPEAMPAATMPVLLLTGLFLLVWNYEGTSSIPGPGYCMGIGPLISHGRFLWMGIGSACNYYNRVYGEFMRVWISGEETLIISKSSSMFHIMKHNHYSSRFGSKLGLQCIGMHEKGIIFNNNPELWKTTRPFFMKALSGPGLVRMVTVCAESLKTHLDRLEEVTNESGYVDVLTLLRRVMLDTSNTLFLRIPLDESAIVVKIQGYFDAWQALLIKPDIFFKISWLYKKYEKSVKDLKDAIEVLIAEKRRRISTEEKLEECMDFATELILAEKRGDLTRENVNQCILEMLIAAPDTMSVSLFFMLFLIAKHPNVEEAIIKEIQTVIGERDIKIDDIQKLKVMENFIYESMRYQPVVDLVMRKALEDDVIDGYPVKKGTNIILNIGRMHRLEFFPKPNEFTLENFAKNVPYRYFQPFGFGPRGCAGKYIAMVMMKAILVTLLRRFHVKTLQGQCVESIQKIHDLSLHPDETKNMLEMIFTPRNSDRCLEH

[7] = qHTS assay to identify small molecule antagonists of the thyroid receptor (TR) signaling pathway - cell viability counter screen (AID 743064); also: nearly all actives have a fitted effect of over 50% in size
In short: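 GH3.TRE-Luc rat pituitary cells carrying a TRE-luciferase reporter were treated with compound plus 1 nM T3 (final) for 23.5 h at 37 °C. Viability was then read in the same wells by CellTiter-Fluor fluorescence after a further 30 min.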

[8] = biological target: Estrogen receptor (Homo sapiens) (UniProt P03372); assay: qHTS assay to identify small molecule agonists of the estrogen receptor alpha (ER-alpha) signaling pathway (AID 743075; calls by dose curve;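 also: HEK293 GripTite cells with ER-alpha and UAS-driven beta-lactamase reporter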)
[9] = qHTS assay to identify small molecule antagonists of the estrogen receptor alpha (ER-alpha) signaling pathway using the BG1 cell line (AID 743080; calls by dose curve;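 also: BG1 cells stimulated with 17beta-estradiol alongside compound; nearly all actives have a fitted effect of over 25% in size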)
In short: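 BG1Luc4E2, endogenous ER-alpha, 4xERE-luc; 5 d charcoal-stripped FBS, phenol red free; 24 h plating; cpd + 17beta-estradiol 21.5 h, 37 C/5% CO2; CellTiter-Fluor viability 30 min, then ONE-Glo luciferase 30 min RT.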

Measured: Potency
Potency is read from the fitted curve at half-maximal effect.

c1ccc(Nc2ccc(Nc3ccccc3)cc2)cc1
active: [1] 9.65 µM | [3] 1.73 µM [inconclusive] | [5] 6.09 µM
inactive: [2] | [4] | [6] | Aromatase (Homo sapiens)

CCOP(=O)(Sc1ccccc1)Sc1ccccc1
inactive: [7] | [4] | [8] | [6]

COc1cnc(OC)n2nc(NS(=O)(=O)c3c(OCC(F)F)cccc3C(F)(F)F)nc12
inactive: [1] | [2] | [3] | [4] | [8] | [5] | [9] | [6] | Aromatase (Homo sapiens)

C=Cc1cccc(CCl)c1
inactive: [1] | [2] | [3] | [4] | [8] | [5] | [9] | [6] | Aromatase (Homo sapiens)

CC(Cc1ccc2c(c1)OCO2)NO (stereo unspecified)
inactive: [1] | [2] | [3] | [4] | [8] | [5] | [9] | [6] | Aromatase (Homo sapiens)

Clc1ccc(C(Cl)(Cl)Cl)cc1Cl
inactive: [7] | [3] | [4] | [8] | [5] | [9] | [6] | Aromatase (Homo sapiens)

COC(=O)C(C)N(C(=O)c1ccco1)c1c(C)cccc1C (stereo unspecified)
inactive: [1] | [2] | [3] | [4] | [8] | [5] | [6] | Aromatase (Homo sapiens)

CC(=O)[O-].CC(=O)[O-].O.O.[Zn+2]
inactive: [7] | [2] | [6] | Aromatase (Homo sapiens)

CNC(=O)/C=C(\C)OP(=O)(OC)OC
inactive: [1] | [2] | [3] | [4] | [8] | [5] | [9] | [6] | Aromatase (Homo sapiens)

CC(=O)[O-].CC(=O)[O-].[Co+2]
inactive: [7] | [2] | [4] | [6] | Aromatase (Homo sapiens)

Cc1cccc(Cc2cnc[nH]2)c1C
inactive: [1] | [2] | [3] | [8] | [5] | [9] | [6]

ClC(Cl)C(Cl)(Cl)Cl
inactive: [1] | [2] | [3] | [4] | [8] | [5] | [9] | [6] | Aromatase (Homo sapiens)

CCC1COC(Cn2cncn2)(c2ccc(Cl)cc2Cl)O1 (stereo unspecified)
active: Aromatase (Homo sapiens) 24.3 µM
inactive: [1] | [2] | [3] | [4] | [8] | [5] | [6]

Oc1cccc(Cl)c1Cl
inactive: [1] | [2] | [3] | [4] | [8] | [5] | [9] | [6] | Aromatase (Homo sapiens)

CC(C)NCC(O)c1ccccc1Cl (stereo unspecified)
inactive: [1] | [2] | [3] | [4] | [8] | [5] | [9] | [6] | Aromatase (Homo sapiens)

CC(=O)[O][Sn]([c]1ccccc1)([c]1ccccc1)[c]1ccccc1
active: [7] 0.172 µM | [4] 0.195 µM | [6] 3.86 µM

COC(=O)/C=C(\C)OP(=O)(OC)OC
inactive: [1] | [2] | [3] | [4] | [9] | [6]

ClSC(Cl)(Cl)Cl
inactive: [1] | [2] | [3] | [4] | [8] | [5] | [9] | [6] | Aromatase (Homo sapiens)

CCc1cccc(C)c1N(C(=O)CCl)[C@@H](C)COC
inactive: [7] | [4] | [6]

S=C=Nc1ccccc1
inactive: [1] | [2] | [3] | [4] | [8] | [5] | [9] | [6] | Aromatase (Homo sapiens)

CCCCN(CCCC)C(=S)[S-].CCCCN(CCCC)C(=S)[S-].[Ni+2]
inactive: [1] | [2] | [3] | [4] | [8] | [9] | [6] | Aromatase (Homo sapiens)

CC(C)C(Nc1ccc(C(F)(F)F)cc1Cl)C(=O)OC(C#N)c1cccc(Oc2ccccc2)c1 (stereo unspecified)
inactive: [1] | [2] | [3] | [4] | [5] | [9] | [6] | Aromatase (Homo sapiens)

O.O.O.O.O.O.O.O=S(=O)([O-])[O-].[Co+2]
inactive: [7] | [6] | Aromatase (Homo sapiens)

O.O.O.O.O.O.O=S(=O)([O-])[O-].[Ni+2]
inactive: [7] | [4] | [6] | Aromatase (Homo sapiens)

CCCN
inactive: [7] | [4] | [6] | Aromatase (Homo sapiens)

COc1ccc2c3c1O[C@H]1[C@H](O)CC[C@H]4[C@@H](C2)N(C)CC[C@@]341
inactive: [7] | [4] | [6] | Aromatase (Homo sapiens)

CC(C)=CC1C(C(=O)OC(C#N)c2cccc(Oc3ccccc3)c2)C1(C)C (stereo unspecified)
inactive: [7] | [2] | [6] | Aromatase (Homo sapiens)

Clc1ccc(C2(Cn3cncn3)OCCO2)c(Cl)c1
inactive: [7] | [3] | [4] | [8] | [5] | [9] | [6] | Aromatase (Homo sapiens)

CCC(C)c1cccc(C(C)CC)c1O (stereo unspecified)
inactive: [2] | [3] | [4] | [8] | [5] | [9] | [6]
active: [1] 61.1 µM

BrCCCBr
inactive: [1] | [2] | [4] | [6] | Aromatase (Homo sapiens)

CN=C=O
inactive: [1] | [2] | [4] | [6] | Aromatase (Homo sapiens)

COc1ccc2c(c1OC)C(=O)O[C@@H]2[C@H]1c2cc3c(cc2CCN1C)OCO3
inactive: [1] | [2] | [4] | Aromatase (Homo sapiens)

CCCCCON=O
inactive: [1] | [2] | [6] | Aromatase (Homo sapiens)

[C-]1=CC=CC1.[Cl][Zr+2][Cl].c1cc[cH-]c1
inactive: [1] | [2] | [4] | [6]

Nc1c(Cl)c(Cl)c(Cl)c(Cl)c1Cl
inactive: [1] | [2] | [4] | [6] | Aromatase (Homo sapiens)

[Cl-].[Cl-].[Cl-].[Yb+3]
inactive: [1] | [2] | [4] | [6] | Aromatase (Homo sapiens)

C=C(C)C(=O)[O][Sn]([CH2]CCC)([CH2]CCC)[CH2]CCC
active: [1] 0.306 µM | [2] 0.0306 µM | [4] 1.74 µM | [9] 0.344 µM | [6] 1.37 µM | Aromatase (Homo sapiens) 3.86 µM

CSSC
inactive: [1] | [2] | [4] | [6]

COP(=S)(NC(C)C)Oc1ccc(C)cc1[N+](=O)[O-] (stereo unspecified)
inactive: [1] | [2] | [4] | [6]
active: [8] 5.49 µM [inconclusive] | [5] 1.93 µM | [9] 38.6 µM

CC(C)=CCN1CC[C@@]2(C)c3cc(O)ccc3C[C@@H]1[C@@H]2C
active: [1] 21.4 µM
inactive: [2] | [3] | [8] | [5] | [6] | Aromatase (Homo sapiens)

CSC1=N[C@@](C)(c2ccccc2)C(=O)N1Nc1ccccc1
inactive: [2] | [4]
active: [1] 6.86 µM

CC1(C)[C@H](/C=C2\CCSC2=O)[C@@H]1C(=O)OCc1coc(Cc2ccccc2)c1
active: [1] 43.3 µM | [9] 68.6 µM
inactive: [2] | [4] | [8] | [6] | Aromatase (Homo sapiens)

CCCCON=O
inactive: [1] | [2] | [4] | [6] | Aromatase (Homo sapiens)

CC(C)(C)c1ccc(OP(=O)(Oc2ccccc2)Oc2ccccc2)cc1
inactive: [2] | [4] | [8] | [9] | [6] | Aromatase (Homo sapiens)
active: [1] 27.5 µM

CO/N=C(/C1=NOCCO1)c1ccccc1Oc1ncnc(Oc2ccccc2Cl)c1F
active: [1] 0.863 µM | [3] 54.9 µM [inconclusive] | [9] 8.63 µM | Aromatase (Homo sapiens) 54.4 µM

O=C(N[C@H]1N=C(c2ccccc2F)c2cccc3c2N(CC3)C1=O)c1cc2ccccc2[nH]1
inactive: [2] | [6] | Aromatase (Homo sapiens)
active: [1] 5.96 µM

CCNS(=O)(=O)C(F)(F)C(F)(F)C(F)(F)C(F)(F)C(F)(F)C(F)(F)C(F)(F)C(F)(F)F
inactive: [1] | [2] | [4] | [6] | Aromatase (Homo sapiens)

CCC(C)Br (stereo unspecified)
inactive: [1] | [2] | [4] | [6] | Aromatase (Homo sapiens)
